# Lamin A splicing – modulators of lamin A splicing | HeLa LMNA splicing GFP/RFP minigene ratio, 48 h | Potency, µM (series often up to 46.1 µM), usual class: inhibitors | actives 0.01% (n = 200,000); active means well fitted inhibition curve with a large enough effect in the signal ratio, with a control signal flat, not every such curve was filed as active; inconclusive means small, poorly fitted or top-dose-only effect, or effect the other way, or a change in a side signal; the % refers to the signal ratio
#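 S3 HeLa stable clones carrying a lamin A-EGFP splicing minigene plus DsRed2 were seeded at 600 cells/well in Opti-MEM with 2% FBS, pin-dosed and incubated 48 h at 37°C. Acumen cytometry (488 nm) gave the GFP/RFP total-intensity ratio.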
# HTT aggregate – mutant huntingtin aggregation inhibition; PC12 HttQ103-GFP aggregates, Acumen cytometry, 40 h; Potency, µM (titrated, usually from 46.1 µM), most hits filed as inhibitors; actives 1.1% (n = 220,000); further: nearly all actives have a fitted effect of over 60% in size
#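 Inducible Q103 Huntingtin exon 1–GFP PC12 line, 1500 cells/well in phenol red free DMEM with 5% equine and 5% calf serum. Tebufenozide 100 nM induced expression; compounds titrated; aggregates quantified by cytometry.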
# HPGD block – HPGD (human) dehydrogenase inhibition. P15428. Potency, µM, hits mostly inhibitors. actives 4.3% (n = 150,000). purified HPGD, NADH fluorescence kinetic, PGE2 substrate; active means well fitted inhibition curve with a large enough effect, not every such curve was filed as active; inconclusive means small, poorly fitted or top-dose-only effect, or another doubt; inactive means no such curve, though single readings can be large or run the other way
#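 20 nM HPGD preincubated 15 min at room temperature with compound in 50 mM Tris-HCl pH 8, 0.01% Tween 20. Started with 1 mM NAD+ and 30 uM prostaglandin E2; NADH fluorescence (360/450 nm) read 5 times over 30-s intervals, last minus first.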
# ALDH1A1 inh – blocks purified human ALDH1A1 activity; P00352; Purified ALDH1A1, NADH fluorescence, propionaldehyde substrate; Potency, µM (series often up to 75.3 µM), actives largely listed as inhibitors; actives 7.3% (n = 220,000); active means well fitted inhibition curve with a large enough effect, not every such curve was filed as active; inconclusive means small, poorly fitted or top-dose-only effect, or another doubt; inactive means no such curve, though single readings can be large or run the other way
# Target sequence (P00352 whole entry, looked up): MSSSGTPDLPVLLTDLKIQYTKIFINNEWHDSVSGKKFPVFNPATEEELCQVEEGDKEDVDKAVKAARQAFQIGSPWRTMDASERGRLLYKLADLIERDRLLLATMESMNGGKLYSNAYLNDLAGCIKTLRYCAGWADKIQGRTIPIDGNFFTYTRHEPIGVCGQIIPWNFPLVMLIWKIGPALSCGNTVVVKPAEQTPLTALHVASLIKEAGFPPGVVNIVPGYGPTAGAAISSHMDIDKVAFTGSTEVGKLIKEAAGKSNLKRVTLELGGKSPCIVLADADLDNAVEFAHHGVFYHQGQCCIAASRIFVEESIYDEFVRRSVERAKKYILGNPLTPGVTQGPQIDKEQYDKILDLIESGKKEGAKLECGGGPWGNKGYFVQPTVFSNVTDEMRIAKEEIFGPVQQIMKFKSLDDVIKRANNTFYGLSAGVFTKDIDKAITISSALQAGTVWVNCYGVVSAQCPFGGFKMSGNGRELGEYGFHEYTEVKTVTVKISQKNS
# HTT ATP protect – cytoprotection in Huntington HTT-Q103 PC12 cell model; PC12 HTT-Q103 induced, cytoprotection, ATP luminescence, 40 h; Potency, µM (doses to about 56.4 µM), actives largely listed as activators; actives 0.14% (n = 230,000); AID 1471; further: nearly all actives have a fitted effect of over 45% in size
#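 PC12 cells stably carrying ecdysone-inducible Htt exon 1 (Q103)–GFP were induced with 100 nM tebufenozide (final) alongside library compounds in a dose series. Cytoprotection was scored as retained ATP by ATPlite luminescence.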
# A number is an active result; 0 = inactive; ? = inconclusive; - = not tested or not shown; [ ] = another dose, or the depositor's remark. In the library only some 8.8% were active in any assay of this set; here they are far more common. Unless noted, the call rests on the fitted dose curve; in most records, active means well fitted curve in the direction sought with a large enough effect; inconclusive means small, poorly fitted or top-dose-only effect, or another doubt; inactive means no such curve, though single readings can be large; an effect the other way counts as inactive or inconclusive.
SMILES,Lamin A splicing,HTT aggregate,HPGD block,ALDH1A1 inh,HTT ATP protect
CCNc1ncc2nc(-c3cc(F)cc(F)c3)c(=O)n(Cc3cccs3)c2n1,-,-,?,?,0
CCc1ccc(C(=O)c2cncc(Br)c2)cc1,0,20µM,0,0,0
O=C(CCc1ccccc1)NNC(=O)Cc1ccccc1,0,0[9.22 µM],-,0,0[10 µM]
O=C(Nc1ncccc1O)c1cccc(S(=O)(=O)N2CCc3ccccc32)c1,?,0,0,0,0
COc1ccc(N(C(=O)c2ccccc2)S(=O)(=O)c2cccs2)cc1,?,0[9.22 µM],-,?,0[1.9 µM]
COc1ccc(/C=C2/C(=O)N(CC3CCCO3)C(=S)N2C)c(OC)c1 (stereo not given),0,0,0,13µM,0
CCOc1ccccc1CNC(=O)CCCN1C(=O)CCn2nc(-c3cccn3C)cc21,0,-,-,-,-
Cc1cnc(C(=O)Nc2ccc(C(=O)N(C)C3CCCCC3)cc2)cn1,0,0,13µM,0,0
O=C1C=CC2(OCCCO2)C(Br)=C1,-,-,-,0[13.5 µM],0[10 µM]
Cc1cnc(C(=O)Nc2ccccc2-n2cccc2)cn1,0,0,0,16µM,0[1.9 µM]
CCOc1ccccc1N1CSC2=C(C#N)C(c3c(OC)ccc4ccccc34)CC(=O)N2C1 (stereo not given),0,0,7.1µM,4.5µM,0
CCOCC(=O)Nc1nc2ccc(C)cc2s1,0,0,0,13µM,0[10 µM]
CCCCNC(C(=O)Nc1cccc(S(=O)(=O)N2CCOCC2)c1)c1ccccc1 (stereo not given),0,0,-,12.6µM,0
CC(=O)NC1=NN(C(C)=O)C(C)(CS(=O)(=O)c2ccc3ccccc3c2)S1 (stereo not given),0,0,0,0,0[1.9 µM]
O=C(CSc1ccc2ccccc2n1)NCc1ccc2c(c1)OCO2,0,0,-,18µM,0[10 µM]
COc1ccccc1/C=C/C=N/n1c(-c2cc(C)[nH]n2)n[nH]c1=S,0,0,14µM,?,0[10 µM]
O=C1NC(=O)[C@@H]2C3c4ccccc4C=CN3[C@H](C(=O)c3cccs3)[C@H]12 (stereo not given in full),0,0,0,25µM,0
COCCNC(=O)Nc1ccc2c(c1)N(C)C(=O)CS2,0,0[9.22 µM],0,22µM,0
CSC1=C(C#N)C(c2ccccc2C)C(C#N)=C(N)N1 (stereo not given),0,0[9.22 µM],0,22.4µM,0[0.074 µM]
O=C(Nc1ccc(-c2nnc3n2CCCCC3)cc1)c1cc2ccccc2o1,0,0,2.2µM,0,0[10 µM]
COc1cc(/C=C2/C(=N)N3OC(C)=CC3=NC2=O)ccc1OC(=O)c1ccco1,0,0,-,5.6µM,0
CC(=O)OCC1OC(C#CCC2CCCCC2)C=CC1OC(C)=O (stereo not given),-,-,-,4.5µM,0[10 µM]
CCC(C)NC(=O)c1c(C)oc2nc(C)nc(N3CCOCC3)c12 (stereo not given),0,-,-,-,-
Cc1c(NC(=O)/C(C#N)=C/c2ccccc2)c(=O)n(-c2ccccc2)n1C,-,0,-,0,0
COc1ccccc1N1CCN(Cc2ccc(O)c3ncccc23)CC1,?,1.12µM,0,0,0[10 µM]
SMILES,Lamin A splicing,HTT aggregate,HPGD block,ALDH1A1 inh,HTT ATP protect
COc1cc(C(=O)NCC(=O)OCc2ccccc2Cl)cc(OC)c1OC,-,0,-,0,0
CC(Sc1nc(-c2ccccc2)cc(C(F)(F)F)n1)C(=O)N1CCCCC1 (stereo not given),0,0,7.1µM,0,0
Cc1ccc(C(=O)O/N=C/c2c(C(F)(F)F)nn(C)c2Sc2ccc(Cl)cc2)cc1,0,13µM,0,0,0
Cn1c(=O)cnc2cnc(OCc3ccccc3)nc21,0,-,-,?,0
COC(=O)NNC(=O)c1ccc(C(C)(C)C)cc1,0,0,0,0,-
O=C1[C@H]2[C@H]3[C@H](O)[C@H](O)C/C(=N/OC[C@@H](O)COCc4ccco4)[C@@H]3CC[C@@H]2C(=O)N1Cc1ccc2c(c1)OCO2,-,-,-,0[13.5 µM],0[10 µM]
COCC(C)n1c(C)cc(C(=O)COC(=O)c2ccc(N3CCCC3=O)cc2)c1C (stereo not given),0,0,0,25µM,0
CCOc1ncccc1C(=O)NCc1ccc(C)cc1,0,0,15.8µM,0,0[10 µM]
O=C(Nc1cnc(N2CCC(N3CCCCC3)CC2)c(C(=O)O)c1)c1ccc(Br)cc1,0,-,-,-,-
O=[N+]([O-])c1cccc(-c2nc(Oc3ccc(Cl)cc3)c3ccccc3n2)c1,?,0,25µM,?,-
C/C(=N\NC(=O)COc1ccc(C(C)(C)C)cc1)c1cc2ccccc2o1,?,0,?,0,0[0.074 µM]
Oc1ccc(-c2csc(NCc3ccco3)n2)cc1,0,0,0,?,0[10 µM]

# Compound activity as filed in PubChem BioAssay.
